Two sequences from paper PMC7862700, “An all-to-all approach to the identification of sequence-specific readers for epigenetic DNA modifications on cytosine” can be followed below.

Test in all cases: DAPPL (digital affinity profiling via proximity ligation, sequencing); 10 mM Tris-HCl pH 7.5, 50 mM NaCl, 1 mM DTT, 4% glycerol, room temperature, 30 min; GST-TFs on glutathione beads, 16-mer random dsDNA library, 0.1% formaldehyde crosslink after washing; high values mean tight binding
What all share (conditions): protein: recombinant; tags: N-terminal GST; dsDNA, one strand shown

The target in experiment [1] is T1, FLI1 (Homo sapiens, UniProt Q01543 1-452).
T1 sequence: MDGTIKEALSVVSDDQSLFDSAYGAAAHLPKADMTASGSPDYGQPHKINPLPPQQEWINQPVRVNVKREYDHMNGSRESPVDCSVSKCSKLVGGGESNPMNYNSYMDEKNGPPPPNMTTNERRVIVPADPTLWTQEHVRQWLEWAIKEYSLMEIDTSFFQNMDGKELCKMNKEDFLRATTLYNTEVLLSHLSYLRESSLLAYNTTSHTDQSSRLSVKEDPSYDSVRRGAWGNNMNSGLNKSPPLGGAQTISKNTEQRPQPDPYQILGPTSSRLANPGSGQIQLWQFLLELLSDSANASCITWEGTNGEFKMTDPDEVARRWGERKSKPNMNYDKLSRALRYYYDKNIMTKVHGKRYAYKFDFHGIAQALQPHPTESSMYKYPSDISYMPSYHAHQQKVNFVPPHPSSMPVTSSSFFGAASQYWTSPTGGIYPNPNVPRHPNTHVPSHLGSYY
In outline: (§1)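 Human transcription factors fused to GST were expressed in yeast, captured on glutathione beads, given DNA barcodes and pooled with a GST-only negative control. Pools were incubated with 200 nmole of a 16-mer random double-stranded DNA library in Tris/NaCl/DTT/glycerol buffer at room temperature for 30 min. They were then washed, crosslinked with 0.1% formaldehyde, proximity-ligated (BsaI/T4 ligase, 1 h, 37 °C), PCR-amplified and sequenced on an Illumina NextSeq500. Binding signal is each 6-mer's read frequency for a factor divided by its frequency for the GST control.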

Experiment [2] concerns the target T2, ELK1 (Homo sapiens, UniProt P19419 1-428).
T2 sequence: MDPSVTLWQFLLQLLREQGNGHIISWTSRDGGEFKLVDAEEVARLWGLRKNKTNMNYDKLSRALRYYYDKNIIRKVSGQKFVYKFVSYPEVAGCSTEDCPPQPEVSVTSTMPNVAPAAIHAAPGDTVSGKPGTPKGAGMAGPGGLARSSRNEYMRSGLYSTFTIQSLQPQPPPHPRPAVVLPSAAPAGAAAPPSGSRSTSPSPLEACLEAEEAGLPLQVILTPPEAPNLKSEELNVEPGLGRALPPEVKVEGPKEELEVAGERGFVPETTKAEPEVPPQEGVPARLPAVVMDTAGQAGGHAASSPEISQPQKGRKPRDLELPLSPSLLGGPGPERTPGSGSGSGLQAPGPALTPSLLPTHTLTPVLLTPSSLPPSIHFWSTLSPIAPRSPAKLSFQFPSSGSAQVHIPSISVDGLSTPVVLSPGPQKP
In a few lines:
as §1

Experiment [3] deals with T3, GABPA (Homo sapiens, UniProt Q06546 1-454).
T3 sequence: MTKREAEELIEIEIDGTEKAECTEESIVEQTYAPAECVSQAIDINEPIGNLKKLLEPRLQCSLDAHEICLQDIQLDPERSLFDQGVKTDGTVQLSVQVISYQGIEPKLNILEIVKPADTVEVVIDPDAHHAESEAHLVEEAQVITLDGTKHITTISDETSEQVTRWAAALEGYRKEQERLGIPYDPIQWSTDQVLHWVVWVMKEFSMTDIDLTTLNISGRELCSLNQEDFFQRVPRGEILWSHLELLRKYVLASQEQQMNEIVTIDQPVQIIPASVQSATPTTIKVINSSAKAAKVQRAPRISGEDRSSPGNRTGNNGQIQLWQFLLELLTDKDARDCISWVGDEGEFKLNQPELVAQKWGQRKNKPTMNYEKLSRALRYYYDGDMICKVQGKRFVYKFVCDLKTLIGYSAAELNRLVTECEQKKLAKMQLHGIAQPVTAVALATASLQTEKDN
In a few lines: as §1

In experiment [4] the target is ELF1 (Homo sapiens, UniProt P32519 1-619). In a few lines:
as §1

Experiment [5] has as its target T4, EHF (Homo sapiens, UniProt Q9NZC4 1-300).
T4 sequence: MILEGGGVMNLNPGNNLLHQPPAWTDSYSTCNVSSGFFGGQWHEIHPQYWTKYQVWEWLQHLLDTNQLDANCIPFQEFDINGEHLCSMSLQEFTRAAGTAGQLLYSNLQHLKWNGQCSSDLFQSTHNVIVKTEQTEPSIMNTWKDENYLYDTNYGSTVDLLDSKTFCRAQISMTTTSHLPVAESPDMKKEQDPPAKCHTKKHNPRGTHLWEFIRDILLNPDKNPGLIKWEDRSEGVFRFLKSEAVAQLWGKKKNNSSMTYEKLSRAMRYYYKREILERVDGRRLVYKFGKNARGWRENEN
In outline:
as §1

Experiment [6] addresses SPIB (Homo sapiens, UniProt Q01892 1-262). In a few lines: as §1
In experiment [7] the target is T5, ETV2 (Homo sapiens, UniProt O00321 1-342).
T5 sequence: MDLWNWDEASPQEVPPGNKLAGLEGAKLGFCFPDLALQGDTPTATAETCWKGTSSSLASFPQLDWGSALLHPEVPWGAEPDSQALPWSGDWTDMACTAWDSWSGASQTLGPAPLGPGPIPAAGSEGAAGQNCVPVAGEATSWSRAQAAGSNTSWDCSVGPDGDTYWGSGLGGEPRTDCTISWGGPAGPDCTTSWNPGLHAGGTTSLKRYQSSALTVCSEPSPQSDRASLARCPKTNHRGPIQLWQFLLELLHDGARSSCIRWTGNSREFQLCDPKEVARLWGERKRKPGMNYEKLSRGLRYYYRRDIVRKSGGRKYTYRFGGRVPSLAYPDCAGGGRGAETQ
In a few lines: as §1

Experiment [8] addresses ETV1 (Homo sapiens, UniProt P50549 1-477). In outline: as §1
Experiment [9] deals with T6, ERF (Homo sapiens, UniProt P50548 1-548).
T6 sequence: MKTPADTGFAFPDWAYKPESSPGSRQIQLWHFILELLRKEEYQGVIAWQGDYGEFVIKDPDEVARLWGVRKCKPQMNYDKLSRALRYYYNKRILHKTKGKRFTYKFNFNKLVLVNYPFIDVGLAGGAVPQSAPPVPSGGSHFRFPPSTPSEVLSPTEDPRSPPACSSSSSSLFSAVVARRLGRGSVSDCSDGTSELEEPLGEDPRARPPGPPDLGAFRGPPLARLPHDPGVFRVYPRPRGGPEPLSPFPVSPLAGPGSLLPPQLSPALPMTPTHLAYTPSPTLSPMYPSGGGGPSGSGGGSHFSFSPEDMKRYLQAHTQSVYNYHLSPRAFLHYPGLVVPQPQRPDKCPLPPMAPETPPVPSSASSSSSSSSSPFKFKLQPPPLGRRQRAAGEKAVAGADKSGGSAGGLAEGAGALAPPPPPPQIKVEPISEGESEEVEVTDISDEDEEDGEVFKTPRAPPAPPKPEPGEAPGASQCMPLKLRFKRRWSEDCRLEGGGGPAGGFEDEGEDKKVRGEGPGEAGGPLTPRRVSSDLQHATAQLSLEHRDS
In outline: as §1

Experiment [10] concerns the target T7, ETV3L (Homo sapiens, UniProt Q6ZN32 1-361).
T7 sequence: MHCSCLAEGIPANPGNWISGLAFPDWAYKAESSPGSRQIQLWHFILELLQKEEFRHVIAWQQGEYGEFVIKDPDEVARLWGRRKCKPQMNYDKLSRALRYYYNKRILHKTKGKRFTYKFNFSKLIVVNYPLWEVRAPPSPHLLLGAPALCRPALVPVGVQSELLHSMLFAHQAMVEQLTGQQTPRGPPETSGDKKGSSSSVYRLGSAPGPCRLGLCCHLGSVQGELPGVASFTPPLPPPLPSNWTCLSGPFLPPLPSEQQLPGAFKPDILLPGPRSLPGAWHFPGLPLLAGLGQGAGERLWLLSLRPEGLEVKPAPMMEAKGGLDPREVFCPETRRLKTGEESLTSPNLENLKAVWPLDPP
In outline: as §1

In experiment [11] the target is ETV6 (Homo sapiens, UniProt P41212 1-452). In a few lines:
as §1

The target in experiment [12] is T8, ERG (Homo sapiens, UniProt P11308 1-479).
T8 sequence: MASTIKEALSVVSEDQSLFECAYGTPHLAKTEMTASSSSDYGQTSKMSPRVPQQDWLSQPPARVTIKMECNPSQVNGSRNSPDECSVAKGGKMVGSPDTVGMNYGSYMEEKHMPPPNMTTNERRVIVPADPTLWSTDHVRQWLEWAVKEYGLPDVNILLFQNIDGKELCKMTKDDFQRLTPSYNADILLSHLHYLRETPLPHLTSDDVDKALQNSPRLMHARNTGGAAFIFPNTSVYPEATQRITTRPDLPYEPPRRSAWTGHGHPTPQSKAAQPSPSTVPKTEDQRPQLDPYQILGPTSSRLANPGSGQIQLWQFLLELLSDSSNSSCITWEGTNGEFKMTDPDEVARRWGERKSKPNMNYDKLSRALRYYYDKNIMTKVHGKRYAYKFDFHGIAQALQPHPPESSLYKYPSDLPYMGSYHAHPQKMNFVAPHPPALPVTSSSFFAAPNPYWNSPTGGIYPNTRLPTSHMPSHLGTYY
In outline:
as §1

Experiment [13] has as its target T9, ELK3 (Homo sapiens, UniProt P41970 1-407).
T9 sequence: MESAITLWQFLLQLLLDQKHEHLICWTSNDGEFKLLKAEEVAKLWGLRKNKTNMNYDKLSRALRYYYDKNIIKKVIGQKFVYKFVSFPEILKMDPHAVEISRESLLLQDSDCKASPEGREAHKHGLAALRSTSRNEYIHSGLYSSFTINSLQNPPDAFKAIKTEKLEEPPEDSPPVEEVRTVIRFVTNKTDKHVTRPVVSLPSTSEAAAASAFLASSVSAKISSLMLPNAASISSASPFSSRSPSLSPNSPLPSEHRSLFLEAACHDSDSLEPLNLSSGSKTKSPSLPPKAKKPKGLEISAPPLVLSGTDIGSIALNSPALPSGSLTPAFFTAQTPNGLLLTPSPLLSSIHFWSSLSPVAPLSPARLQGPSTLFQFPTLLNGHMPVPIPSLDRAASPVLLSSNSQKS
In outline:
as §1

The target of experiment [14] is T10, ETV3 (Homo sapiens, UniProt P41162-2 1-143).
T10 sequence: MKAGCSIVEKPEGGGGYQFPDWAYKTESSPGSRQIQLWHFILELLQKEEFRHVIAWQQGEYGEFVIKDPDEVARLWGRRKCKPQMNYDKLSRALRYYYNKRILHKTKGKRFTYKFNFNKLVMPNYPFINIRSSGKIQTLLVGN
In a few lines:
as §1

ETV1, sequence (P50549 whole entry): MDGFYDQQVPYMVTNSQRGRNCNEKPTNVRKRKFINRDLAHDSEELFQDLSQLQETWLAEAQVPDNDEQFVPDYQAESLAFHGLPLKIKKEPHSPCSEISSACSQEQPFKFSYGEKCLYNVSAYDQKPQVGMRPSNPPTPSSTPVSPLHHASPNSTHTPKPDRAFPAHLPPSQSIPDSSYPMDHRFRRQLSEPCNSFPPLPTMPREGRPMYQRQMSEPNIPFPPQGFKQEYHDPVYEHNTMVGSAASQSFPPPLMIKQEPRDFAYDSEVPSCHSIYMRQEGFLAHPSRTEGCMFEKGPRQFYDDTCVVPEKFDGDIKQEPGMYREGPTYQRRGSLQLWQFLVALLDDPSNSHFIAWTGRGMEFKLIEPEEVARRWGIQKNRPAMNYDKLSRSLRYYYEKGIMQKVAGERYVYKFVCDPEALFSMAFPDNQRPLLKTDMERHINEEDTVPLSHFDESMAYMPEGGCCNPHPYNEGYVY
ELF1, sequence (P32519 whole entry): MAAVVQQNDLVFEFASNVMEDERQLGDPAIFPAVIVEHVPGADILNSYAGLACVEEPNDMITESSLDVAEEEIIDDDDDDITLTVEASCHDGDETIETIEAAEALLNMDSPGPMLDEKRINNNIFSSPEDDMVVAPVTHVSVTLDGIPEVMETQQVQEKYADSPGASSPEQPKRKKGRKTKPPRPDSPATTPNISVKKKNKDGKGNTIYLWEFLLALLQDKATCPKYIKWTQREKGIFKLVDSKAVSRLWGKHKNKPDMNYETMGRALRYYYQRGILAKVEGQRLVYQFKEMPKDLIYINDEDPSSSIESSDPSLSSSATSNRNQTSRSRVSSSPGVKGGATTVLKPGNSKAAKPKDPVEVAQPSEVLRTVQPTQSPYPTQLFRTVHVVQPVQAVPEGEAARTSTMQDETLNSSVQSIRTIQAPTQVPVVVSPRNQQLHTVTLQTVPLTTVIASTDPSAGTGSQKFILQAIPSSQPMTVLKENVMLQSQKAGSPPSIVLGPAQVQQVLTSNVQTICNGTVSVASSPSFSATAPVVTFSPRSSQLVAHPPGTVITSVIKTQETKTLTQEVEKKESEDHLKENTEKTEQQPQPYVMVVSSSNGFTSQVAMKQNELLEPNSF
SPIB, sequence (Q01892 whole entry): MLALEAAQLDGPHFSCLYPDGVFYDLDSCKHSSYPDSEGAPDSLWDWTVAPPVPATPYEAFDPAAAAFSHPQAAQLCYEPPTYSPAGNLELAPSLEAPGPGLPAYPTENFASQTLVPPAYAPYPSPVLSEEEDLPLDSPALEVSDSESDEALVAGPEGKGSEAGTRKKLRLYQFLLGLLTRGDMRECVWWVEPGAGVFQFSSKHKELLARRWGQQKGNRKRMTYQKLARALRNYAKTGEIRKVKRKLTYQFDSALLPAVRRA
ETV6, sequence (P41212 whole entry): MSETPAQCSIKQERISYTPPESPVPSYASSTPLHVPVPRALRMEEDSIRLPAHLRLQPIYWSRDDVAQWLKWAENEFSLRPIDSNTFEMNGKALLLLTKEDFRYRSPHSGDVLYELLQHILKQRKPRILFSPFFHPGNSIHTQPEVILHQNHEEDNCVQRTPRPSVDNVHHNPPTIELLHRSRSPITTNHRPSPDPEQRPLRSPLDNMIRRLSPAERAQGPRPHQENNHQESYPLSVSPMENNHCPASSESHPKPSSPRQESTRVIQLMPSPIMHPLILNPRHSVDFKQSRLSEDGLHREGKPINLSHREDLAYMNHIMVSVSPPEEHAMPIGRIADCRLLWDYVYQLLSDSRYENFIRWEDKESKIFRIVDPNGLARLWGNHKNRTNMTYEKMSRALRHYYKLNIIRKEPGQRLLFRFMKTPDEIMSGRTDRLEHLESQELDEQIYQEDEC

For the sequence GCATCT, the binding signal in experiment [1] is 1.03 fold enrichment (6-mer frequency, TF over GST control); in [2], 1.02 fold enrichment (6-mer frequency, TF over GST control); in experiment [3], 1.03 fold enrichment (6-mer frequency, TF over GST control); in [4] it was 1.02 fold enrichment (6-mer frequency, TF over GST control); in experiment [5], 1.06 fold enrichment (6-mer frequency, TF over GST control); in [6], 1.02 fold enrichment (6-mer frequency, TF over GST control). Moreover, the binding signal was 1 fold enrichment (6-mer frequency, TF over GST control) in experiment [7]; 1.09 fold enrichment (6-mer frequency, TF over GST control) in [8]; 1.04 fold enrichment (6-mer frequency, TF over GST control) in experiment [9]; 1.05 fold enrichment (6-mer frequency, TF over GST control) in [10]; 1.01 fold enrichment (6-mer frequency, TF over GST control) in experiment [11].

Regarding CGCACA, the binding signal was 1.01 fold enrichment (6-mer frequency, TF over GST control) in experiment [1]; 1.08 fold enrichment (6-mer frequency, TF over GST control) in experiment [2]; 1.02 fold enrichment (6-mer frequency, TF over GST control) in [12]; 1.05 fold enrichment (6-mer frequency, TF over GST control) in experiment [4]; 1.03 fold enrichment (6-mer frequency, TF over GST control) in [5]; 1.02 fold enrichment (6-mer frequency, TF over GST control) in [13]. The binding signal in [8] is 1.01 fold enrichment (6-mer frequency, TF over GST control); in experiment [9], 1.07 fold enrichment (6-mer frequency, TF over GST control); in experiment [10], 1.04 fold enrichment (6-mer frequency, TF over GST control); in experiment [14], 1.03 fold enrichment (6-mer frequency, TF over GST control).
